Experimental data reported in PubChem BioAssay.
The source made the active and inactive calls.

Legend:
[1] = E. coli DRC41 culture turbidity changes, primary screen, E. coli filamentation inducer project, strain DRC41, OD650, 48 h (AID 1152);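 note: E. coli MC1000 strain DRC41 lacking acrAB efflux pump and sulA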; conditions: E. coli DRC41 (acrAB sulA), higher = more signal, called active from +8 up or from −8 down
[2] = small-molecule binders of probe aLefty1, primary screen, biochemical, small-molecule microarray, 635/667 nm fluorescence (AID 1153); conditions: higher = more signal;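 note: score merges spot fluorescence with signal-to-noise ratio from the scanned slide images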
[3] = PSAC antagonists in infected red cells, primary screen, cell-based, P. falciparum Indochina, OD700, 1 h (AID 1154); conditions: P. falciparum Indochina infected RBC osmotic lysis, higher = more signal, called active from +8 up or from −8 down
[4] = PSAC antagonists in infected red cells, primary screen, cell-based, P. falciparum Indochina, OD700, 2 h (AID 1155);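 note: lysis reports solute entry through the parasite surface anion channel PSAC; channel blockers reduce lysis of infected cells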; conditions: P. falciparum Indochina infected erythrocytes, osmotic lysis OD700; higher = more signal, called active from +8 up or from −8 down
[5] = osmotic lysis modulators in infected erythrocytes, primary screen, PSAC antagonist project, cell-based, P. falciparum Indochina, OD700, 3 h (AID 1156); conditions: higher = more signal, called active from +8 up or from −8 down
[6] = PSAC antagonists in infected red cells, primary screen, cell-based, P. falciparum Indochina, OD700, 18 h (AID 1157); conditions: P. falciparum Indochina infected erythrocytes, osmotic lysis OD700, 18 h; higher = more signal, called active from +8 up or from −8 down
[7] = modulators of S6 phosphorylation in cells, primary screen, cell-based, A549, cytoblot, luminescence, serum-stimulated (AID 1158); conditions: A549 phospho-S6 cytoblot, 5 h, higher = more signal;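 note: serum-stimulated A549 lung adenocarcinoma cells; signal is phosphorylated S6 detected by cytoblot immunostaining with HRP secondary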
[8] = target: NADPH oxidase 2 (Homo sapiens) (UniProt P04839); experiment: NOX2-dependent H2O2 signal modulators, primary screen, NOX inhibitor project, cell-based, HEK293-NOX2, PMA-stimulated, Amplex Red fluorescence (AID 1159); conditions: 45 min, higher = more signal, called active from +8 up or from −8 down; note: test concentration not given here
Chain of NADPH oxidase 2 (Homo sapiens) (P04839 whole entry, looked up): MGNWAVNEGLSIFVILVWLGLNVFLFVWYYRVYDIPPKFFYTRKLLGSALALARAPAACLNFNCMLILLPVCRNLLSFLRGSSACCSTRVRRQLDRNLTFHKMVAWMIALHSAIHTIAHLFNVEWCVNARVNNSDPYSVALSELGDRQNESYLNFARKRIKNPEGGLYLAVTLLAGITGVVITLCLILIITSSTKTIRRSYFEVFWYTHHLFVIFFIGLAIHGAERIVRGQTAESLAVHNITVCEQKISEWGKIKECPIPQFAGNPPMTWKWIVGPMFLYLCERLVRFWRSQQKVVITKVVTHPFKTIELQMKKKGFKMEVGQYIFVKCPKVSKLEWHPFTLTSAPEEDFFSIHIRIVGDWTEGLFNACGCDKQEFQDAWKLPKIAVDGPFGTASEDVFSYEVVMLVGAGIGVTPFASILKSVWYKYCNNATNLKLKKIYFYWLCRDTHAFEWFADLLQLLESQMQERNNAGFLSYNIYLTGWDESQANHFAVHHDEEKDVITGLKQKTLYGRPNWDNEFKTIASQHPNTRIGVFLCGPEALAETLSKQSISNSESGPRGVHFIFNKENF

[9] = target: NADPH oxidase 4 (Homo sapiens) (UniProt Q9NPH5); experiment: NOX4-dependent H2O2 signal modulators, primary screen, NOX inhibitor project, cell-based, HEK293-NOX4, tetracycline-induced, Amplex Red fluorescence (AID 1160); conditions: 45 min, higher = more signal, called active from +8 up or from −8 down
Chain of NADPH oxidase 4 (Homo sapiens) (Q9NPH5 whole entry, looked up): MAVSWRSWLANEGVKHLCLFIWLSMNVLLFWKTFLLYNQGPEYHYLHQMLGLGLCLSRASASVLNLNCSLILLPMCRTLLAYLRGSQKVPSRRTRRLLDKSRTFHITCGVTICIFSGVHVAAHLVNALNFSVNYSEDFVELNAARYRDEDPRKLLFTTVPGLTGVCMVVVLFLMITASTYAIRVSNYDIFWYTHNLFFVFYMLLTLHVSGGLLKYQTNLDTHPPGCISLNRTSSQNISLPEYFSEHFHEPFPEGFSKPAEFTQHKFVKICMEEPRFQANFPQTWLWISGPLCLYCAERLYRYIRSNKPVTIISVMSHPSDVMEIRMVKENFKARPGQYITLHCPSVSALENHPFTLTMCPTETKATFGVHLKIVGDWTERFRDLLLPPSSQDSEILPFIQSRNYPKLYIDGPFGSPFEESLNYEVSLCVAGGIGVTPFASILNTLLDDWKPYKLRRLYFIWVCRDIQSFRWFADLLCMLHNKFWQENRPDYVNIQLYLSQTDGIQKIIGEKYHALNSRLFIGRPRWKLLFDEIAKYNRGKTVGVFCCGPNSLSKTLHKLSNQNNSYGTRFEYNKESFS

[10] = target: NADPH oxidase 5 (Homo sapiens) (UniProt Q96PH1); experiment: NOX5-dependent H2O2 signal modulators, primary screen, NOX inhibitor project, cell-based, HEK293-NOX5, Amplex Red fluorescence (AID 1161); conditions: HEK293-NOX5, ionomycin, 45 min, higher = more signal
Chain of NADPH oxidase 5 (Homo sapiens) (Q96PH1 whole entry, looked up): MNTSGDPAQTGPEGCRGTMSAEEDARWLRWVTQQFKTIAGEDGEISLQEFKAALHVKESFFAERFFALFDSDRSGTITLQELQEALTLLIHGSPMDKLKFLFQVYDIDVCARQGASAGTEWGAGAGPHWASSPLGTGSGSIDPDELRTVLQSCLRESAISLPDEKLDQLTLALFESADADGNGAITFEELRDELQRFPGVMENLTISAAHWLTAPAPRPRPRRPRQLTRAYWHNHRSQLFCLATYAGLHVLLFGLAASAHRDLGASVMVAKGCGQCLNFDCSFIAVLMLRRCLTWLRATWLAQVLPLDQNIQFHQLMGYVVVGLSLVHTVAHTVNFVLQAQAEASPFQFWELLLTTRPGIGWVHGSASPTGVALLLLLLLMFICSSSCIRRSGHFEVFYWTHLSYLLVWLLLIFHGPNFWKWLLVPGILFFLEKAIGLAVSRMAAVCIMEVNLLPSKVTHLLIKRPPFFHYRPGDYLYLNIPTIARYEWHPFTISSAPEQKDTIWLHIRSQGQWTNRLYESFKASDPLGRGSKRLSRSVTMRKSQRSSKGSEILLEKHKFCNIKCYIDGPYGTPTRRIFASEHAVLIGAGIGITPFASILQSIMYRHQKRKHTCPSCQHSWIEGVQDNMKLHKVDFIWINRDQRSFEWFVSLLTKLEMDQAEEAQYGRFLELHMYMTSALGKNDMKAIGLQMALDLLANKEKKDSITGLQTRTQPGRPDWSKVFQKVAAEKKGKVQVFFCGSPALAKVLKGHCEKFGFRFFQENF

[11] = A549 cell viability effects, profiling panel, calcein-AM fluorescence, 48 h, basal (AID 1162); conditions: higher = more signal; note: test concentration not given here
[12] = adipocyte viability effects, profiling panel, cell-based, 3T3-L1 adipocytes, calcein-AM fluorescence, 48 h, basal (AID 1163); conditions: 3T3-L1 adipocytes viability, higher = more signal; note: test concentration not given here
[13] = HepG2 cell viability effects, profiling panel, calcein-AM fluorescence, 48 h, basal (AID 1164); conditions: higher = more signal; note: test concentration not given here
[14] = MM1S cell viability effects, profiling panel, calcein-AM fluorescence, 48 h, basal (AID 1165); conditions: higher = more signal;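 note: viability of MM1S multiple myeloma cells under basal unstimulated conditions; test concentration not given here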
[15] = basal RPMI8226 viability, no added stimulus, profiling panel, cell-based, calcein-AM fluorescence, 48 h, PK04 Diversity Set (AID 1166); conditions: RPMI8226 myeloma viability, higher = more signal;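 note: cells grown under basal conditions without added stimulus; test concentration not given here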
[16] = basal HepG2 mitochondrial membrane potential changes, profiling panel, cell-based, JC-1 fluorescence, 24 h, 100 nL compound (AID 1167); conditions: higher = more signal; note: test concentration not given here
[17] = basal 3T3-L1 adipocyte mitochondrial potential changes, profiling panel, cell-based, JC-1 fluorescence, 3T3-L1 adipocytes, 24 h, 100 nL compound (AID 1168); conditions: JC-1 mitochondrial fluorescence, higher = more signal, called active from +8 up or from −8 down; note: test concentration not given here
[18] = basal RPMI8226 mitochondrial membrane potential changes, profiling panel, cell-based, JC-1 fluorescence, 24 h, 100 nL compound (AID 1169); conditions: RPMI8226 myeloma, JC-1 mitochondrial potential fluorescence, higher = more signal; note: test concentration not given here
[19] = basal MM1S mitochondrial membrane potential changes, profiling panel, cell-based, JC-1 fluorescence, 24 h, 100 nL compound (AID 1170); conditions: higher = more signal; note: test concentration not given here
[20] = A549 lung cancer cell viability effects, profiling panel, resazurin fluorescence, 24 h, PK04 Diversity Set (AID 1171); conditions: higher = more signal, called active from +8 up or from −8 down; note: test concentration not given here

O=C(O)[C@H](Cc1ccccc1)n1cc(-c2ccccn2)nn1
z-score [1]: -0.267 (inactive) | composite z-score [2]: -0.0969 | z-score [3]: -0.258 (inactive) | z-score [4]: -0.431 (inactive) | z-score [5]: -0.906 (inactive) | z-score [6]: -0.0561 (inactive) | z-score [7]: -0.428 | z-score [8]: -1.61 (inactive) | z-score [9]: -0.653 (inactive) | z-score [10]: -1.24 | z-score [11]: -0.529 | z-score [12]: 0.039 | z-score [13]: -0.129 | z-score [14]: 0.228 | z-score [15]: -0.608 | z-score [16]: 0.237 | z-score [17]: 1.56 (inactive) | z-score [18]: -0.166 | z-score [19]: -0.263 | z-score [20]: 0.507 (inactive)

O=C1C[C@]2(c3ccc([N+](=O)[O-])cc3)C(=O)N(Cc3ccccc3)c3cc(CO)ccc3[C@H]2N1CC12CC3CC(CC(C3)C1)C2
z-score [1]: -0.06 (inactive) | composite z-score [2]: -0.678 | z-score [3]: 0.556 (inactive) | z-score [4]: 0.37 (inactive) | z-score [5]: -0.401 (inactive) | z-score [6]: 0.23 (inactive) | z-score [7]: -0.218 | z-score [8]: 0.135 (inactive) | z-score [9]: 0.256 (inactive) | z-score [10]: 0.664 | z-score [11]: 0.376 | z-score [12]: -1.02 | z-score [13]: 1.51 | z-score [14]: 0.397 | z-score [15]: 0.329 | z-score [16]: -0.821 | z-score [17]: 0.286 (inactive) | z-score [18]: 0.589 | z-score [19]: -1.02 | z-score [20]: -0.849 (inactive)

CCOC(=CC(=O)OC)CC(O)c1cccc(Cl)c1 (stereo not given)
z-score [1]: 1.04 (inactive) | composite z-score [2]: -0.494 | z-score [3]: 4.33 (inactive) | z-score [4]: 0.101 (inactive) | z-score [5]: 0.898 (inactive) | z-score [6]: -1.72 (inactive) | z-score [7]: 0.979 | z-score [8]: 0.112 (inactive) | z-score [9]: -0.513 (inactive) | z-score [10]: -0.131 | z-score [11]: 0.738 | z-score [12]: 0.342 | z-score [13]: -0.0117 | z-score [14]: 0.221 | z-score [15]: -1.15 | z-score [16]: 0.363 | z-score [17]: 0.0253 (inactive) | z-score [18]: -0.0603 | z-score [19]: -0.69 | z-score [20]: 0.0735 (inactive)

CN(C)CCCCNC(=O)[C@H]1C[C@H]2C(=O)N3CCC[C@H]3C(=O)N2[C@H]1c1ccc(O)cc1
z-score [1]: 1.67 (inactive) | composite z-score [2]: -0.926 | z-score [3]: 0.148 (inactive) | z-score [4]: -1.79 (inactive) | z-score [5]: 1.55 (inactive) | z-score [6]: -2.18 (inactive) | z-score [7]: 0.752 | z-score [8]: -0.714 (inactive) | z-score [9]: -0.561 (inactive) | z-score [10]: -3.16 | z-score [11]: -0.448 | z-score [12]: 0.862 | z-score [13]: -0.55 | z-score [14]: 0.26 | z-score [15]: 0.293 | z-score [16]: -0.835 | z-score [17]: -0.104 (inactive) | z-score [18]: 0.613 | z-score [19]: -0.927 | z-score [20]: 0.228 (inactive)

CCCCC(CC)C(O)C1C=CC2C(=O)N(c3ccccc3)C(=O)C2N1Nc1ccc([N+](=O)[O-])cc1 (stereo not given)
z-score [1]: -0.999 (inactive) | composite z-score [2]: 0.602 | z-score [3]: 3.19 (inactive) | z-score [4]: 0.724 (inactive) | z-score [5]: 0.369 (inactive) | z-score [6]: 0.487 (inactive) | z-score [7]: -0.429 | z-score [8]: -0.441 (inactive) | z-score [9]: -1.6 (inactive) | z-score [10]: -1.33 | z-score [11]: -0.561 | z-score [12]: -0.0969 | z-score [13]: -0.919 | z-score [14]: -0.41 | z-score [15]: -1.1 | z-score [16]: -1.74 | z-score [17]: -1.56 (inactive) | z-score [18]: 0.349 | z-score [19]: -1.03 | z-score [20]: -0.451 (inactive)

CC(C)(C)OC(=O)CC[C@]1(C(=O)NCCN2CCOCC2)N=C(c2ccc(OCCCO)cc2)O[C@H]1c1ccccc1
z-score [1]: 0.167 (inactive) | composite z-score [2]: 0.119 | z-score [3]: 12.5 (active) | z-score [4]: 1.5 (inactive) | z-score [5]: 0.531 (inactive) | z-score [6]: 0.47 (inactive) | z-score [7]: -0.501 | z-score [8]: 0.618 (inactive) | z-score [9]: 1.54 (inactive) | z-score [10]: 1.42 | z-score [11]: 1.01 | z-score [12]: -1.82 | z-score [13]: 0.549 | z-score [14]: 0.251 | z-score [15]: -0.51 | z-score [16]: -0.342 | z-score [17]: 0.134 (inactive) | z-score [18]: -0.69 | z-score [19]: -0.158 | z-score [20]: 0.0762 (inactive)

NC(=O)NCC#Cc1ccc2c(c1)[C@]1(C(=O)N2)[C@H](C(=O)Nc2nc3ccccc3s2)[C@H]2C(=O)O[C@H](c3ccccc3)[C@H](c3ccccc3)N2[C@@H]1c1ccc(O)cc1
z-score [1]: 0.996 (inactive) | composite z-score [2]: 0.315 | z-score [3]: 2.92 (inactive) | z-score [4]: 2.35 (inactive) | z-score [5]: 0.962 (inactive) | z-score [6]: 1.19 (inactive) | z-score [7]: -0.0609 | z-score [8]: -0.23 (inactive) | z-score [9]: -1.27 (inactive) | z-score [10]: 0.16 | z-score [11]: 0.234 | z-score [12]: 1.28 | z-score [13]: 0.28 | z-score [14]: -0.614 | z-score [15]: 0.76 | z-score [16]: -3.35 | z-score [17]: 0.588 (inactive) | z-score [18]: -0.937 | z-score [19]: -1.9 | z-score [20]: 1.78 (inactive)

C[N+](C)(C)CCCC[C@@H]1NC(=O)[C@@H]2C[C@H](C(=O)O)[C@H](c3ccc(O)cc3)N2C1=O
z-score [1]: -0.105 (inactive) | composite z-score [2]: -0.248 | z-score [3]: 0.277 (inactive) | z-score [4]: 0.156 (inactive) | z-score [5]: -0.0003 (inactive) | z-score [6]: 0.0583 (inactive) | z-score [7]: 0.423 | z-score [8]: -0.0831 (inactive) | z-score [9]: -0.223 (inactive) | z-score [10]: 0.903 | z-score [11]: -0.643 | z-score [12]: 0.422 | z-score [13]: 0.914 | z-score [14]: 0.379 | z-score [15]: -0.0923 | z-score [16]: 0.0942 | z-score [17]: -0.907 (inactive) | z-score [18]: -0.142 | z-score [19]: -0.454 | z-score [20]: -0.246 (inactive)

CN(C)CCCCNC(=O)[C@H]1C[C@H]2C(=O)N[C@@H](CCCCN(C)C)C(=O)N2[C@H]1c1cccc(OCCO)c1
z-score [1]: 0.357 (inactive) | composite z-score [2]: -0.546 | z-score [3]: 0.72 (inactive) | z-score [4]: -0.0174 (inactive) | z-score [5]: -0.71 (inactive) | z-score [6]: -0.0919 (inactive) | z-score [7]: -0.518 | z-score [8]: 0.731 (inactive) | z-score [9]: 0.756 (inactive) | z-score [10]: -0.151 | z-score [11]: -0.317 | z-score [12]: 0.0593 | z-score [13]: -0.269 | z-score [14]: -0.0355 | z-score [15]: 0.495 | z-score [16]: 0.13 | z-score [17]: 0.429 (inactive) | z-score [18]: 0.426 | z-score [19]: 0.23 | z-score [20]: 0.471 (inactive)
